Inconclusive results are not listed. Active and inactive are the calls of the source. Calls come from the whole dose curve; as a rule, active = well fitted curve in the direction sought with a large enough effect; inconclusive = small, poorly fitted or top-dose-only effect, or another doubt; inactive = no such curve, though single readings can be large; an effect the other way counts as inactive or inconclusive.

Results on seven compounds are retold here after PubChem BioAssay (NCATS).

Test [1] is described as follows: S16 Schwann cell viability assay (CellTiter-Glo assay) (AID 624031).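 Note: cellular ATP luminescence as a viability measure; nearly all actives have a fitted effect of over 70% in size.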 In short, it runs like this: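 Native S16 Schwann cells (rat), serum-containing medium, overnight attachment then 24 h drug exposure at 37 °C/5% CO2. CellTiter-Glo ATP signal; normalized to cell-free and vehicle wells.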
A further test relates to 3D7. The test can be described thus: qHTS profiling for inhibitors of Plasmodium falciparum proliferation (AID 504749). Note: nearly all actives have a fitted effect of over 60% in size. Note: potency is the fitted concentration of half-maximal effect. Conditions: P. falciparum in erythrocytes, SYBR Green DNA, 72 h; series mostly up to 12.8 µM. The gist of the method:
(§1)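 Parasite proliferation within erythrocytes, 72 h exposure. Endpoint: SYBR Green I fluorescence after overnight lysis at room temperature. Controls: 0.29 uM artemisinin, DMSO.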
On the technique in general: qHTS replaces the single test concentration by a dilution series.

The subject of the next test is 7G8. The test is described as above. Conditions: P. falciparum in erythrocytes, SYBR Green DNA, 72 h; series mostly up to 12.8 µM. The gist of the method: as §1
Another test has as its system AA1029. The description is as above. Conditions: P. falciparum in erythrocytes, SYBR Green DNA, 72 h; series mostly up to 12.8 µM. In short, it runs like this:
as §1

In a further test the test system is ATS189. Described as above. Conditions: P. falciparum in erythrocytes, SYBR Green DNA, 72 h; series mostly up to 12.8 µM. In short, it runs like this:
as §1

In a further test the test system is CP191. The test is described as above. Conditions: P. falciparum in erythrocytes, SYBR Green DNA, 72 h; series mostly up to 12.8 µM. The gist of the method: as §1
A further test has as its system CP194. The description is as above. Conditions: P. falciparum in erythrocytes, SYBR Green DNA, 72 h; series mostly up to 12.8 µM. The gist of the method: as §1
A further test deals with CP203. The test is described as above. Conditions: P. falciparum in erythrocytes, SYBR Green DNA, 72 h; series mostly up to 12.8 µM. In short, it runs like this:
as §1

In another test the test system is CP215. The description is as above. Conditions: P. falciparum in erythrocytes, SYBR Green DNA, 72 h; series mostly up to 28.7 µM. The gist of the method: as §1
The test system of another test is CP237. The description is as above. Conditions: P. falciparum in erythrocytes, SYBR Green DNA, 72 h; series mostly up to 12.8 µM. The gist of the method: as §1
The next test concerns CP247. The test is described as above. Conditions: P. falciparum in erythrocytes, SYBR Green DNA, 72 h; series mostly up to 12.8 µM. The gist of the method: as §1
The next test relates to CP268. The description is as above. Conditions: P. falciparum in erythrocytes, SYBR Green DNA, 72 h; series mostly up to 12.8 µM. In short, it runs like this:
as §1

Another test concerns CP286. Described as above. Conditions: P. falciparum in erythrocytes, SYBR Green DNA, 72 h; series mostly up to 12.8 µM. The gist of the method: as §1
The next test deals with DIV30. Described as above. Conditions: P. falciparum in erythrocytes, SYBR Green DNA, 72 h; series mostly up to 12.8 µM. In short, it runs like this:
as §1

For the next test, the system named is ICS. The test is described as above. Conditions: P. falciparum in erythrocytes, SYBR Green DNA, 72 h; series mostly up to 12.8 µM. In short, it runs like this:
as §1

A further test relates to P94_40. The test is described as above. Conditions: P. falciparum in erythrocytes, SYBR Green DNA, 72 h; series mostly up to 12.8 µM. In short, it runs like this:
as §1

For the next test, the system named is PAD. The test is described as above. Conditions: P. falciparum in erythrocytes, SYBR Green DNA, 72 h; series mostly up to 12.8 µM. The gist of the method: as §1
For another test, the system named is PC26. The description is as above. Conditions: P. falciparum in erythrocytes, SYBR Green DNA, 72 h; series mostly up to 12.8 µM. In short, it runs like this: as §1
The subject of another test is TAB109. The test is described as above. Conditions: P. falciparum in erythrocytes, SYBR Green DNA, 72 h; series mostly up to 12.8 µM. In short, it runs like this:
as §1

For another test, the system named is TAB165. The description is as above. Conditions: P. falciparum in erythrocytes, SYBR Green DNA, 72 h; series mostly up to 12.8 µM. In short, it runs like this:
as §1

Consider `CC(C)(O/N=C(\C(=O)N[C@@H]1C(=O)N2C(C(=O)[O-])=C(C[n+]3ccccc3)CS[C@@H]12)c1csc(N)n1)C(=O)O`, for which the Potency entry (in test [1]; in the test on 3D7; in the test with 7G8; with AA1029; in the test on ATS189; in the test with CP191) was “inactive” each time. In addition, the Potency entry in the test on CP194, with CP203, with CP215, in the test on CP237, with CP247 and with CP268 was “inactive” in each case. In addition, the Potency result in the test on CP286, in the test with DIV30, in the test with ICS, in the test on P94_40, in the test on PAD and in the test with PC26 was “inactive” in each case. Further, the Potency result with TAB109 and in the test with TAB165 was “inactive” throughout.
Turning to `CCN(CC)CC#CCOC(=O)[C@@](O)(c1ccccc1)C1CCCCC1`, the Potency entry (in test [1]; with CP203; in the test on CP215) was “inactive” each time. The Potency with 7G8 is 8910 nM (active).
Regarding `CCN(CC)CCC[C@H](C)Nc1ccnc2cc(Cl)ccc12`, the Potency result in test [1] is “inactive”. Also, the Potency with 3D7 was 158 nM (active); with 7G8, 1000 nM (active); in the test on AA1029, 8910 nM (active); in the test with CP191, 8910 nM (active); in the test on CP237, 4470 nM (active); with CP268, 4260 nM (active). Moreover, the Potency in the test on CP286 is 3160 nM (active); with DIV30 it was 6750 nM (active); in the test on ICS, 3980 nM (active); with P94_40 it was 5010 nM (active); in the test with PAD, 3550 nM (active); in the test on PC26, 4780 nM (active). In addition, the Potency in the test on TAB109 is 3550 nM (active); with TAB165, 5620 nM (active).
For the compound `NC(N)=NC[C@@H]1COC2(CCCCC2)O1`, the Potency entry (in [1]; in the test with 3D7; with 7G8; in the test with AA1029; with ATS189; in the test with CP191) was “inactive” each time. Besides, the Potency result with CP194, in the test on CP203, in the test on CP215, in the test on CP237, in the test on CP247 and in the test with CP268 was “inactive” in each case. Further, the Potency entry in the test on CP286, in the test with DIV30, in the test on ICS, in the test on P94_40, in the test on PAD and in the test with PC26 was “inactive” throughout. In addition, the Potency result with TAB109 and in the test on TAB165 was “inactive” throughout.
In the case of `CO[C@H]1C[C@@H](O[C@@H]2[C@H](C)[C@H](O[C@@H]3O[C@@H](C)C[C@@H](N(C)C)[C@@H]3O)[C@H](C)C[C@]3(CO3)C(=O)[C@H](C)[C@H](O)[C@H](C)[C@H](C)OC(=O)[C@@H]2C)O[C@@H](C)[C@H]1O`, the Potency entry (in test [1]; in the test on 3D7; in the test on 7G8; with AA1029; with ATS189; in the test with CP191) was “inactive” each time. Also, the Potency entry with CP194, in the test on CP203, in the test on CP215, in the test with CP237, in the test with CP247 and with CP268 was “inactive” throughout. Further, the Potency result with CP286, with DIV30, in the test with ICS, in the test with P94_40, in the test with PAD and with PC26 was “inactive” throughout. Further, the Potency entry with TAB109 and with TAB165 was “inactive” in each case.
Consider `CCN(CC)CCC[C@H](C)Nc1c2ccc(Cl)cc2nc2ccc(OC)cc12`, for which, in test [1], the Potency entry is “inactive”. The Potency in the test on 3D7 was 89.1 nM (active); with 7G8, 282 nM (active); with AA1029, 631 nM (active); with ATS189, 891 nM (active); in the test on CP191, 398 nM (active); with CP194, 1510 nM (active). In addition, the Potency is 2130 nM (active) in the test with CP203; 1690 nM (active) in the test on CP215; 316 nM (active) in the test with CP237; 1120 nM (active) with CP247; 478 nM (active) in the test with CP268; 282 nM (active) with CP286. Besides, the Potency is 1070 nM (active) in the test on DIV30; 158 nM (active) in the test with ICS; 562 nM (active) in the test with P94_40; 398 nM (active) with PAD; 675 nM (active) in the test with PC26; 501 nM (active) with TAB109. Moreover, in the test on TAB165, the Potency is 398 nM (active).
`CC(=O)Nc1c(I)c(C(=O)N[C@H]2[C@@H](O)[C@H](O)[C@H](CO)O[C@@H]2O)c(I)c(N(C)C(C)=O)c1I`: the Potency result (in [1]; in the test on 3D7; in the test with 7G8; with AA1029; in the test on ATS189; in the test with CP191) was “inactive” in each case. Further, the Potency entry in the test on CP194, in the test on CP203, with CP215, in the test on CP237, with CP247 and in the test on CP268 was “inactive” throughout. Moreover, the Potency result in the test on CP286, in the test on DIV30, with ICS, with P94_40, in the test with PAD and in the test on PC26 was “inactive” throughout. Further, the Potency result with TAB109 and with TAB165 was “inactive” each time.
